Data from PubChem BioAssay (EPA / NIEHS).
Calls of active or inactive are those of the source. The calls were made as follows: active = hit-call score of the fitted dose curve at least 0.9, where 1 is the maximum; inactive = score below 0.9.

Experiment: ATG_NF_kB_CIS: Attagene CIS-FACTORIAL HepG2 Assay for human Nuclear Factor Kappa B (NF-kB) (AID 2282991)
Conditions: HepG2 Attagene cis-factorial NF-kB reporter mRNA; actives raise or lower the signal
Procedure: ATG_CIS is a cell-based, multiplexed-readout assay that uses HepG2, a human liver cell line, with measurements taken at 24 hours after chemical dosing in a 24-well plate.ATG_NF_kB_CIS is one of 52 assay component(s) measured or calculated from the ATG_CIS assay. It is designed to make measurements of mRNA induction, a form of inducible reporter, as detected with fluorescence intensity signals by Reverse transcription polymerase chain reaction (RT-PCR) and Capillary electrophoresis technology.Data from the assay component ATG_NF_kB_CIS was analyzed into 1 assay endpoint. This assay endpoint, ATG_NF_kB_CIS, was analyzed with bidirectional fitting relative to DMSO as the negative control and baseline of activity. Using a type of inducible reporter, measures of mRNA for gain or loss-of-signal activity can be used to understand the reporter gene at the transcription factor-level as they relate to the gene NFKB1. Furthermore, this assay endpoint can be referred to as a primary readout, because this assay has produced multiple assay endpoints where this one serves a reporter gene function. To generalize the intended target to other relatable targets, this assay endpoint is annotated to the dna binding intended target family, where the subfamily is NF-kappa B.
Human liver HepG2 cells are transiently transfected with multiple reporter transcription units (MRTUs) in 6-well plates using FuGene 6 reagent (Roche; 3 ml FuGene/1 mg DNA). The MRTU constructs are regulated by a cis-regulating element (promoter). […] A major difference between the CIS and TRANS system is that in CIS activities of endogenous TFs are measured, whereas the TRANS assay evaluates changes in activities of exogenous, chimeric NR-Gal4 proteins. […] At the end of 24 hour incubation, total RNA was isolated using TriZol reagent (Invitrogen). The isolated RNA is then reverse-transcribed using oligo(dT) primer and Mo-MLV reverse transcriptase (Invitrogen) with DNAse I (Ambion) treatment for 30 min. The one-tenth of the produced cDNA was amplified by PCR using Taq DNA polymerase (Invitrogen) and two reporter sequence-specific primers. The PCR products were fluorescently labeled by primer extension with 6-arboxyfluorescein (6-FAM) 5'-labeled reporter sequence-specific primer (2 min at 95 C, 20 s at 68 C and 10 min at 72 C) and these products were digested with 5U of HpaI (New England Biolabs) for 2h at 37 C. The fragments were purified using Qiaquick PCR columns (Qiagen), analyzed on an ABI 3130xL genetic analyzer (Applied Biosystems) with peak positions identified by using a set of X-rhodamine (ROX)-labeled MapMarker1000 molecular weight standards (BioVentures). The raw capillary electrophoresis data was processed using Attagraph software (Attagene).

Row | SMILES | outcome | AC50
1 | COCCOC(=O)c1ccccc1C(=O)OCCOC | inactive | 
2 | C#CC(C)(O)CC(C)C (stereo not given) | inactive | 
3 | CC(CN=Cc1ccccc1O)N=Cc1ccccc1O (stereo not given) |  | 63.6 µM (active)
4 | CC(C)=CCCC(C)CC(=O)O (stereo not given) | inactive | 
5 | CC(C)(C)CC(C)(C)c1ccc(OCCOCC[N+](C)(C)Cc2ccccc2)cc1 | inactive | 
6 | CC(C)(CO)[C@@H](O)C(=O)NCCC(=O)O | inactive | 
7 | CCOC(=O)CC(C)O (stereo not given) | inactive | 
8 | CC(=O)C1(C)CC2=C(CCCC2(C)C)CC1C (stereo not given) |  | 121 µM (active)
9 | Cc1cc(S(=O)(=O)O)ccc1N=Nc1c(O)ccc2ccccc12 | inactive | 
10 | CCOC(=O)[C@@H](C)Oc1ccc(Oc2nc3ccc(Cl)cc3o2)cc1 | inactive | 
11 | COC(=O)c1ccc(C)cc1C1=NC(C)(C(C)C)C(=O)N1 (stereo not given) (tested in a mixture with another compound) | inactive | 
12 | Cc1[nH]c(=O)c(C#N)cc1-c1ccncc1 | inactive | 
13 | CCOC(=O)C1OC1c1ccccc1 (stereo not given) |  | 47 µM (active)
14 | CC(C)C[C@H](NC(=O)OCC1c2ccccc2-c2ccccc21)C(=O)O | inactive | 
15 | CCC(C)S (stereo not given) | inactive | 
16 | C=CCOC(=O)CCCCCC | inactive | 
17 | Cc1cc(=O)oc2cc(N(C)C)ccc12 | inactive | 
18 | OCCCCC(O)CO (stereo not given) | inactive | 
19 | CC(C)CCCCCCCCCCCCCCC(=O)O | inactive | 
20 | CC(C)C(OC(=O)c1ccccc1)C(C)(C)COC(=O)c1ccccc1 (stereo not given) | inactive | 

Row | SMILES | outcome | AC50
21 | OCCc1ccccc1 | inactive | 
22 | CN1C(=O)c2ccccc2C1=O | inactive | 
23 | c1ccc2cc(Nc3ccc(Nc4ccc5ccccc5c4)cc3)ccc2c1 | inactive | 
24 | CS(C)=O | inactive | 
25 | NC(=S)NNC(N)=S | inactive | 
26 | O=C1NC2NC(=O)NC2N1 (stereo not given) | inactive | 
27 | CCCCSCCCC | inactive | 
28 | CN(C)CCOc1ccc(/C(=C(/CCCl)c2ccccc2)c2ccccc2)cc1 | inactive | 
29 | CN(C)C(=S)SC(=S)N(C)C | inactive | 
30 | C[Si](C)(C)O[Si](C)(C)C | inactive | 
31 | CCOC(=O)CN | inactive | 
32 | CN(C)C(=O)Nc1ccc(Oc2ccc(Cl)cc2)cc1 | inactive | 
33 | O=C1OC2(c3ccccc31)c1ccc(O)c(Br)c1Oc1c2ccc(O)c1Br | inactive | 
34 | Cc1ccc(S(=O)(=O)Oc2ccc(N=Nc3ccc(-c4ccc(N=Nc5c(O)ccc6cc(S(=O)(=O)O)cc(S(=O)(=O)O)c56)c(C)c4)cc3C)cc2)cc1 | inactive | 
35 | CC(C)CCOC(=O)c1ccccc1 | inactive | 
36 | C[C@@H]1CCN(C(=O)[C@H](CCCN=C(N)N)NS(=O)(=O)c2cccc3c2NC[C@H](C)C3)[C@@H](C(=O)O)C1 | inactive | 
37 | O=C(O)c1cc(C(=O)O)cc([N+](=O)[O-])c1 | inactive | 
38 | CC1CCC(C(C)C)C(O)C1 (stereo not given) | inactive | 
39 | CCCCCCCCCCCC(=O)OCC(O)CO (stereo not given) |  | 100 µM (active)
40 | CC(=O)Nc1ccc(C(=O)CCl)cc1 |  | 2.5 µM (active)
